From PMC12136788
Where a chain is given by its changes, count along the chain named. In all, about 24,000 sequences were measured (“enrichment r”: median about 0.99, highest 2% from about 3.7 on). Only a selection was taken, and the highest values are over-represented in it overall.

B1: chr11:2981123:2981124:-_ENSG00000205531_ENST00000380542|hu_mus|FALSE|FALSE (ssRNA)
RNA: GGGAGUUCUACAGUCCGACGAUCCUUGUACGUUUUCGUCAGGACAGGAUUGGUGAAGUAGUCGUUGGGUUCAAAGUGAAACUCUAGCACAAAAGACAUAGGUUGUCCAGGGUCUGAAAACUUCACUUUAAUAUCCUGCAGAUGCAACAGAGGAUUGAGCAUCA
B2: chr6:155153589:155153590:+_ENSG00000213079_ENST00000417268|hu_hu|motif|central (ssRNA)
RNA: GGGAGUUCUACAGUCCGACGAUCAGUAACAUUGUCUACGCUUUGUCUUCCAGGAGCUAAAAAAGGUCUUUCUGGUUGACGGAAAAUAUCUCCUGGAGGAAAAGGUCCACGGGGUGGUGGAUGAAGAGCUGAAUCAAGUACCGACAACAGAGGAUUGAGCAUCA
B3: chr1:161298228:161298229:+_ENSG00000143252_ENST00000367975|hu_hu|motif|central (ssRNA)
RNA: GGGAGUUCUACAGUCCGACGAUCCAUGGGAAGAGACCAACUGUAGAUAGUAAUGUGGGGAGACAGAGGACGGUUUGAACCGGUAUUCUUAUUCCAGAACCGCUCCAUCUCUUCUUUGGCCGUGGUUCCCAAAGGAACAGCAUUCAACAGAGGAUUGAGCAUCA
B4: 32561585_32561705_2007_CDS_ENSG00000100852_ENST00000539826|human|control|control (ssRNA)
RNA: GGGAGUUCUACAGUCCGACGAUCUAGUUCUUGGGCAAGGCCAUCCUUCCCUAAAAUAAAAAGGUUAACUUUAUCUAUAUUGGUACUAUCGUGAUAUAAUCUUAAGCGGCCAUGAUCCAACUGUAAAAGACUACUAGCAAGUAACAACAGAGGAUUGAGCAUCA
B5: chr3:139076767:139076768:-_ENSG00000184432_ENST00000507777|hu_mus|motif|central (ssRNA)
RNA: GGGAGUUCUACAGUCCGACGAUCACUUUAAUCAUCCAGAAUAUCUUCAUCCAGAUUAAUGUCUGUUGUGUCAAUAUCCUCGGAUUCCAAGUUAUCCAAAUCAACUUCUAGUUCUAGUAAACUCUUUUCUUCUUUGUGGGUAGUCAACAGAGGAUUGAGCAUCA
B6: chr15:100049815:100049816:+_ENSMUSG00000023026_ENSMUST00000100203|mus_hu|motif|central (ssRNA)
RNA: GGGAGUUCUACAGUCCGACGAUCAAUGAGUUAAUAGAACACUGUCCAGCCAGAUGUUAAAUUUAAAAACGUAUAUCGGGUCGGACUUCAAAUAAAUAAAAAAACUUUAUACAUAAUUACACAGUACUGUAGUUUGAAUUUGACCAACAGAGGAUUGAGCAUCA
B7: chr1:58468927:58468928:-_ENSMUSG00000026034_ENSMUST00000148330|mus_mus|mus_mus_mus_hu_False|1_68 (ssRNA)
RNA: GGGAGUUCUACAGUCCGACGAUCAAUUACUGAAAAAGAUGUUCAUUACCUUAGCUAUGUACUUAAUUUAAUAAAGCACCCAAACAAAAUAAACAUGGCAAUAUAAAAAUGUUAAGAAUUUACAAAGCUGUACAAAAAGACUGACAACAGAGGAUUGAGCAUCA
B8: chr15:100049815:100049816:+_ENSMUSG00000023026_ENSMUST00000100203|mus_mus|motif|central (ssRNA)
RNA: GGGAGUUCUACAGUCCGACGAUCAAUGAGUUAAUAGAACACUGUCCAGCCAGAUGUUAAAUUUAAAAAUGUAUAUCGGACCGGAUUUCAAAUAAAUAAAAAAACCUUUAUACAUAAUUACACAGUACUAUAGUUUGAAUUGGACAACAGAGGAUUGAGCAUCA
B9: chr1:58468927:58468928:-_ENSMUSG00000026034_ENSMUST00000148330|mus_mus|mus_mus_mus_hu_False|58_68 (ssRNA)
RNA: B7 RNA with C78U, C80U, C84A, A137U, G138A, G142U
B10: chr15:100049815:100049816:+_ENSMUSG00000023026_ENSMUST00000100203|mus_hu|FALSE|FALSE (ssRNA)
RNA: B6 RNA with G77U, G78A, G82U, G83A
B11: chr1:58468927:58468928:-_ENSMUSG00000026034_ENSMUST00000148330|mus_mus|mus_mus_mus_hu_False|68_68 (ssRNA)
RNA: B7 RNA with A137U, G138A, G142U
B12: chr10:33190432:33190433:-_ENSG00000150093_ENST00000302278|hu_mus|hu_hu_hu_mus_True|28_68 (ssRNA)
RNA: GGGAGUUCUACAGUCCGACGAUCUACAUUUUCCAAACCUGCAUGUGAAUAAAACCCUGGCCACAGAGCCCUAAAGCUACCCUACUGUGACUAAGAUGCUGCUGCUGUUGCAUUCAGGUUGCAAAAUCCGCCUGAGUAGGAUUCCAACAGAGGAUUGAGCAUCA
B13: chr5:38529146:38529147:-_ENSMUSG00000029126_ENSMUST00000031009|mus_mus|FALSE|FALSE (ssRNA)
RNA: GGGAGUUCUACAGUCCGACGAUCAGAAAAGCUAAAGUAGCCCUGGCUUACCCAAAAUUACAUUUCACUUUGCCCACUGGCUAAUAAAACAAAACAAAACAAAACAAAAAACCCAAACUGCACCUGCAUUCAGGGCUGUACGUGCAACAGAGGAUUGAGCAUCA
B14: chr1:58468927:58468928:-_ENSMUSG00000026034_ENSMUST00000148330|mus_mus|mus_mus_mus_hu_False|18_68 (ssRNA)
RNA: B7 RNA with U118A, U119A, C122A, A123C, A124U, A125U, G126A, A137U, G138A, G142U
B15: chr5:38529174:38529175:-_ENSMUSG00000029126_ENSMUST00000031009|mus_mus|FALSE|FALSE (ssRNA)
RNA: GGGAGUUCUACAGUCCGACGAUCGAAAAGCUAAAGUAGCCCUGGCUUACCCAAAAUUACAUUUCACUUUGCCCACUGGCUAAUAAAACAAAACAAAACAAAACAAAAAACCCAAACUGCACCUGCAUUCAGGGCUGUACGUGCCAACAGAGGAUUGAGCAUCA
B16: chr1:58468927:58468928:-_ENSMUSG00000026034_ENSMUST00000148330|mus_mus|mus_mus_mus_hu_False|28_68 (ssRNA)
RNA: B7 RNA with U109G, G110C, U112A, A113U, G115C, A137U, G138A, G142U

Target: T1, UNK ZnF1-3 (human, UniProt Q9C0B0 31-174)
T1 sequence: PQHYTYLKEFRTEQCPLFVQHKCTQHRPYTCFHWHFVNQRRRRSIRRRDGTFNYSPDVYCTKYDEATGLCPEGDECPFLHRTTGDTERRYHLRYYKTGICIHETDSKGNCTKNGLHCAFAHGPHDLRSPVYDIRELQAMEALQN
Assay: nsRBNS (natural sequence RNA bind-n-seq); RBNS binding buffer (assumed for nsRBNS): 25 mM Tris pH 7.5, 150 mM KCl, 3 mM MgCl2, 0.01% Triton X-100, 500 ug/ml BSA, 20 U/ml SUPERase-In, 4 C; UNK is unkempt and MSI1 is Musashi-1; names of the RNAs are library labels; protein concentration not given here; high values mean tight binding

Binder | binding signal [enrichment R]
B1 | 0.872
B2 | 0.663
B3 | 1.08
B4 | 1.31
B5 | 0.449
B6 | 4.96
B7 | 1.68
B8 | 2.23
B9 | 3.76
B10 | 1.95
B11 | 1.87
B12 | 1.01
B13 | 4.49
B14 | 3.68
B15 | 1.5
B16 | 0.868
